The list is not random: actives were taken first. Their share in the collection is about 1.1%.
NCOA3 inh: SRC3 coactivator transcriptional activity inhibitors, primary screen, cell-based, luminescence | inhibition, % at 3.6 µM | AID 588352, 2011 | HEK293 GAL4-SRC3 luciferase reporter | Nuclear receptor coactivator 3 (Homo sapiens), Q9Y6Q9 | hit rate 0.17% among 360,000;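 active = inhibition above a per-campaign cutoff, the mean of all compounds plus 3 SD, cut at about 60% in these data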;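 note: 0% = DMSO-treated cells and 100% = gossypol-treated cells at 36 µM; higher means less SRC3-driven luciferase light from the GAL4 reporter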
NR2F2 inh: NR2F2 transcriptional activity inhibitors, primary screen, cell-based, luciferase reporter, HEK293T, luminescence; inhibition, % at 8.6 µM; HEK293T NGFI-A luciferase reporter; hit rate 0.7% among 370,000; COUP transcription factor 2 (Homo sapiens), P24468;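 active = inhibition above a per-plate cutoff, mean inhibition of test wells between control levels plus 3 SD, cut at about 38% in these data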;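 note: cells cotransfected with COUP-TFII expression vector driving the NGFI-A reporter; 0% = median of COUP-TF2 test wells and 100% = reporter-only cells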
Target sequence (P24468 whole entry, looked up): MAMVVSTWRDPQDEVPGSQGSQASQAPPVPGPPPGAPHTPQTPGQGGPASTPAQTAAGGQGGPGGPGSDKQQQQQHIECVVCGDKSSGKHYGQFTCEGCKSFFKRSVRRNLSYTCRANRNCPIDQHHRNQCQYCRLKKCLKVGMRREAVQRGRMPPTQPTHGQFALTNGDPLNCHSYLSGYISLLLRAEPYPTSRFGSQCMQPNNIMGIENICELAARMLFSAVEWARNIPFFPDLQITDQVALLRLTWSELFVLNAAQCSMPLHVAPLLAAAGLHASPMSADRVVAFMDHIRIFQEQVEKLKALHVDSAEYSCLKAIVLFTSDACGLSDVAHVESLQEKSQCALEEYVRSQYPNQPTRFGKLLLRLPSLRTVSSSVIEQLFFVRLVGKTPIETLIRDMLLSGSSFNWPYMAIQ
NCOA1 inh: SRC1 coactivator transcriptional activity inhibitors, primary screen, cell-based, luminescence | inhibition, % at 3.6 µM | Nuclear receptor coactivator 1 (Homo sapiens), Q15788 | HEK293 GAL4-SRC1 luciferase reporter | hit rate 0.12% among 360,000 | AID 588354, 2011;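 active = inhibition above the campaign mean plus 3 SD, with each screening campaign given its own cutoff, cut at about 60% in these data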;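 note: 0% = DMSO treated cells and 100% = gossypol at 36 µM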
NCOA2 inhibitor: inhibition of GAL4-SRC2 driven luciferase reporter, primary screen, SRC2 inhibitor project, cell-based, luminescence; Nuclear receptor coactivator 2 (Homo sapiens), Q15596; HEK293 GAL4-SRC2 luciferase reporter; inhibition, % at 9 µM; hit rate 0.17% among 370,000;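 active = inhibition above the mean inhibition of all tested compounds plus 3 SD, set per campaign, cut at about 52% in these data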;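 note: 0% = DMSO treated cells and 100% = cells given Gossypol at 36 µM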
LRH-1 inv ag: LRH-1 (NR5A2) inverse agonists, primary screen, cell-based, luminescence, HEK293T, StAR-luciferase reporter. Nuclear receptor subfamily 5 group A member 2 (Homo sapiens), O00482. LRH-1 transfected, 24 h. inhibition, % at 3.6 µM. hit rate 0.13% among 360,000. AID 602396, 2012;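 active = inhibition above the mean inhibition of all tested compounds plus 3 SD, cut at about 73% in these data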;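 note: 0% = DMSO wells and 100% = reporter-only cells lacking LRH-1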
GalR3 antag: GalR3 antagonists in HEK293 cells, primary screen, cell-based, fluorescence readout; hit rate 0.44% among 360,000; HEK293 GalR3-CNG cAMP membrane potential fluorescence; galR3 body fused to GalR1 C-terminus; AID 651719, 2012; inhibition, % at 3 µM; Galanin receptor type 3 (Homo sapiens), O60755;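 active = inhibition above the screen-wide average plus 3 SD, cut at about 13% in these data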;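 note: forskolin and galanin both at EC90 stimulate the cells; cAMP rise reported by CNG channel membrane potential dye signal; 0% = forskolin plus galanin with DMSO and 100% = forskolin alone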
The depositor's hits bear a star.

What do the screens show for `Nc1[nH]c(C(=O)c2ccccc2)c(-c2ccc(Cl)cc2)c1C(=O)c1c[nH]c2cc(F)ccc12`?
NR2F2 inh: 1; NCOA2 inhibitor: -24; GalR3 antag: -6

How did COC(=O)c1cc(C)nc2c1C(=O)C(=O)C=C2N1CCOCC1 do in these assays?
NCOA3 inh: 71*; NR2F2 inh: 42*; NCOA1 inh: 62*; NCOA2 inhibitor: 57*; LRH-1 inv ag: 22; GalR3 antag: -14

How did COC(=O)[C@]12C[C@H](CC(=O)NCCCN3CCCC3=O)C(=O)N(Cc3ccc4c(c3)OCO4)C1=C[C@H](COCc1ccccc1)O[C@@H]2C do in these assays?
NR2F2 inh: -15; NCOA2 inhibitor: 11; GalR3 antag: -6

How did O=C(O)CCSc1nc2ccccc2s1 do in these assays?
NCOA3 inh: 16; NR2F2 inh: 35; NCOA1 inh: 19; NCOA2 inhibitor: 78*; LRH-1 inv ag: -4; GalR3 antag: -6

Results for CCN(CC)S(=O)(=O)c1ccc(N/N=C/c2ccc(O)cc2O)nc1 ?
NCOA3 inh: 68*; NR2F2 inh: -40; NCOA1 inh: 46; NCOA2 inhibitor: 31; LRH-1 inv ag: 40; GalR3 antag: -4

What do the screens show for `COc1ccc(CCNC(=O)c2ccc3c(c2)ncn3C2CCCCC2)cc1`?
NR2F2 inh: -12; NCOA2 inhibitor: -6

What do the screens show for `CC(C)C[C@@H]1COc2cc(Br)ccc2S(=O)(=O)N1Cc1cn(Cc2ccc(F)cc2)nn1`?
NR2F2 inh: -2; NCOA2 inhibitor: 9

How did C=C1C(=O)c2sccc2C(c2ccc(OC)c(OC)c2)C1COC(C)=O (stereo not drawn) do in these assays?
NCOA3 inh: 47; NR2F2 inh: 89*; NCOA1 inh: 59; NCOA2 inhibitor: 84*; LRH-1 inv ag: 71; GalR3 antag: 28*

Results for COCc1[nH]nc2c1C(c1ccc(F)cc1)NC2=O (stereo not drawn) ?
NR2F2 inh: -30; NCOA2 inhibitor: -13; GalR3 antag: -3

How did CC(C)C[C@@H]1COc2cc(Br)ccc2S(=O)(=O)N1Cc1cn(CC2CCCCC2)nn1 do in these assays?
NR2F2 inh: -1; NCOA2 inhibitor: 16

Results for O=C(O)COc1ccc(-c2nccc(-c3ccccn3)n2)cc1 ?
NCOA3 inh: 10; NR2F2 inh: 41*; NCOA1 inh: 10; NCOA2 inhibitor: 67*; LRH-1 inv ag: 10; GalR3 antag: -6

How did O=C1CCC[C@H]2C[C@H](NCc3cccc(I)c3)CC[C@]23CCCN13 do in these assays?
NR2F2 inh: 10

Results for COc1ccccc1CC(=O)Nc1nc(-c2ccc(F)c(F)c2)cs1 ?
NCOA3 inh: -4; NR2F2 inh: 0; NCOA1 inh: -4; NCOA2 inhibitor: 3; LRH-1 inv ag: -20; GalR3 antag: -9

What do the screens show for `CCN1/C(=C2\SC(=S)N(Cc3ccccc3)C2=O)Sc2ccccc21`?
NCOA3 inh: -9; NR2F2 inh: 5; NCOA1 inh: -2; NCOA2 inhibitor: -22; LRH-1 inv ag: -14; GalR3 antag: -2

How did O=C(OC1CCOC1=O)c1cc(Cl)ccc1[N+](=O)[O-] (stereo not drawn) do in these assays?
NCOA3 inh: 1; NR2F2 inh: 2; NCOA1 inh: -2; NCOA2 inhibitor: 17; LRH-1 inv ag: 9; GalR3 antag: 6

How did CC(C)(C)OC(=O)NCCCCCNC(=O)c1nc[nH]c1C(=O)NCc1ccc(CNC(=O)OC(C)(C)C)cc1 do in these assays?
NCOA3 inh: 23; NR2F2 inh: 72*; NCOA1 inh: 13; NCOA2 inhibitor: 23; LRH-1 inv ag: 20; GalR3 antag: -3

How did CN(Cc1cnc2nc(N)nc(N)c2n1)c1ccc(C(=O)NC(CCC(=O)O)C(=O)O)cc1C(F)(F)F (stereo not drawn) do in these assays?
NCOA3 inh: 73*; NR2F2 inh: -20; NCOA1 inh: 67*; NCOA2 inhibitor: -16; LRH-1 inv ag: 45; GalR3 antag: -5

Results for Cc1ccc(NC(=O)c2cc3ccccc3oc2=O)cc1S(=O)(=O)N(C)C ?
NCOA3 inh: 85*; NCOA1 inh: 85*; LRH-1 inv ag: 75*

What do the screens show for `Cc1ccc(S(=O)(=O)Cn2nnnc2C(C(C)C)N2CCC(O)CC2)cc1` (stereo not drawn)?
NCOA3 inh: -15; NR2F2 inh: 17; NCOA1 inh: -15; NCOA2 inhibitor: 1; LRH-1 inv ag: 16; GalR3 antag: -4

How did CCOC(=O)N=Nc1c(O)n(CC(=O)OC)c2ccccc12 do in these assays?
NCOA3 inh: 2; NR2F2 inh: 2; NCOA1 inh: -1; NCOA2 inhibitor: 4; LRH-1 inv ag: -17; GalR3 antag: -3

How did Cc1ccc(/C=C2/SC(=S)N(CCCC(=O)Nc3cc([N+](=O)[O-])ccc3O)C2=O)cc1 do in these assays?
NCOA3 inh: 14; NR2F2 inh: 24; NCOA1 inh: -28; NCOA2 inhibitor: 55*; LRH-1 inv ag: 3; GalR3 antag: -2

Results for COc1ccc(/C=C2\Sc3ccc(C(=O)NC4CC4)cc3N(C)C2=O)cc1OC ?
NCOA3 inh: -22; NR2F2 inh: -10; NCOA1 inh: -6; NCOA2 inhibitor: 15; LRH-1 inv ag: 8; GalR3 antag: 6

Results for CSCCOC(=O)C1=C(C)NC(=O)NC1c1ccc2c(c1)OCO2 (stereo not drawn) ?
NCOA3 inh: -14; NR2F2 inh: -5; NCOA1 inh: 8; NCOA2 inhibitor: -7; LRH-1 inv ag: -6; GalR3 antag: -7

Results for Cc1ccc2cc(CN(Cc3ccco3)S(=O)(=O)c3c(C)ccc4nsnc34)c(=O)[nH]c2c1 ?
NCOA3 inh: -5; NR2F2 inh: -3; NCOA1 inh: -1; NCOA2 inhibitor: 77*; LRH-1 inv ag: -24; GalR3 antag: -6

How did CCCCCCCCCCCCCCCC[n+]1ccc(/C=N/O)cc1 do in these assays?
NCOA3 inh: 17; NR2F2 inh: 38*; NCOA1 inh: -8; NCOA2 inhibitor: -17; LRH-1 inv ag: -2; GalR3 antag: 1

How did COc1cccc(CNc2nc3cc(-c4ccc(OC)c(OC)c4)sc3c(=O)n2C)c1 do in these assays?
NCOA3 inh: 2; NR2F2 inh: -7; NCOA1 inh: 4; NCOA2 inhibitor: -16; LRH-1 inv ag: 12; GalR3 antag: 5

What do the screens show for `CC(C)CCCCCCCCCCCCC(=O)NCC(=O)NC1C(O)C(O)C(Nc2ncnc3nc[nH]c23)OC1C(O)CO` (stereo not drawn)?
NCOA3 inh: 93*; NCOA1 inh: 95*; LRH-1 inv ag: 99*

What do the screens show for `CCn1c(C(C)NC(C)=O)nc2ccccc21` (stereo not drawn)?
NCOA3 inh: 4; NR2F2 inh: -10; NCOA1 inh: -13; NCOA2 inhibitor: -35; LRH-1 inv ag: -27

What do the screens show for `Cc1ccc(C(C)C)c(OCc2ccc(C(=O)N/N=C/c3cccc(O)c3O)cc2)c1`?
NCOA3 inh: 65*; NR2F2 inh: 15; NCOA1 inh: 50; NCOA2 inhibitor: 73*; LRH-1 inv ag: 3; GalR3 antag: 10
